This is a sample that favours compounds with a hit; in the whole collection about 21% have one here.
NS1 function inh: qHTS Assay for Inhibitors of Influenza NS1 Protein Function; Potency, µM (highest dose often 46.1 µM); 270,000 tested, 0.4% active; AID 2326, 2010; calls by dose curve; further: actives are rising curves; nearly all actives have a fitted effect of over 50% in size
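A cell-based growth assay was used: compounds that relieve NS1-induced slow growth of budding yeast raise OD600. Assay medium was yeast nitrogen base with ammonium sulphate and -URA supplement, pH 6.0, with 2% galactose.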
FBPA Giardia inh: qHTS Assay for Inhibitors of Fructose-1,6-bisphosphate Aldolase from Giardia Lamblia. 290,000 tested, 0.71% active. purified Giardia FBPA. Potency, µM (highest dose often 59.6 µM), actives largely listed as inhibitors. AID 2451, 2010; further: nearly all actives have a fitted effect of over 55% in size
Target sequence (A8B2U2 whole entry, looked up): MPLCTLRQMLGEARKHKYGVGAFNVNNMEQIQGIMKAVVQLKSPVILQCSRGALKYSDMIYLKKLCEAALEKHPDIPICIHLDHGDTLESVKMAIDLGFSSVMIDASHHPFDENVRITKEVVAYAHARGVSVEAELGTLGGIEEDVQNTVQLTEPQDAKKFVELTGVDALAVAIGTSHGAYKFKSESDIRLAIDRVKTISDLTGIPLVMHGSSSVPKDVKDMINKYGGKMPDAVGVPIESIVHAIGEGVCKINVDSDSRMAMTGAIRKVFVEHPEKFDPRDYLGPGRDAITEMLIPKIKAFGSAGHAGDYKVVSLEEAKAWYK
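Giardia FBPA (40 nM reagent) was preincubated 10 min at RT with compound (up to 57.5 uM final), then substrate plus GAPDH/TPI/NAD/arsenate coupling system with diaphorase/resazurin was added; resorufin fluorescence (525/598 nm) was read after 20 min.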
Pf growth 96h: Primary qHTS for delayed death inhibitors of the malarial parasite plastid, 96 hour incubation; P. falciparum luciferase reporter growth, 96 h; Potency, µM (highest dose often 28.7 µM), actives largely listed as inhibitors; 320,000 tested, 6.9% active; AID 504834, 2011
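Delayed-death screen, second-generation endpoint: infected erythrocytes, 2% hematocrit, 0.05% parasitemia final; 96 hours at 37 C, 5% CO2; luciferase detection reagent; luminescence decrease equals reduced growth.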
Shiga toxin inh: A qHTS for Small Molecule Inhibitors of Shiga Toxin. Vero cells, Shiga toxin protein synthesis inhibition reporter. inhibition, % at 38.7 µM. 290,000 tested, 9.2% active. AID 2315, 2010; in the data active means inhibition mostly above about 28%, no sharp cut-off; inactive means mostly below about 43%
CHX counter: Cycloheximide Counterscreen for Small Molecule Inhibitors of Shiga Toxin | max response, % | 300,000 tested, 12% active | cell reporter, cycloheximide protein synthesis inhibition counterscreen | AID 2314, 2010; in the data active means max response mostly above about 13%, no sharp cut-off; inactive means mostly below about 14%; further: read at 38.3 µM for the half of the compounds with a filed dose
Pf growth 48h: Primary qHTS for delayed death inhibitors of the malarial parasite plastid, 48 hour incubation; P. falciparum luciferase growth in erythrocytes, 48 h; Potency, µM (series often up to 28.7 µM), usual class: inhibitors; 310,000 tested, 5.9% active
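Read-out is firefly luciferase luminescence from an integrated reporter in P. falciparum, so falling signal marks reduced parasite growth. Infected erythrocytes were at 2% hematocrit and 0.1% parasitemia (final) in Albumax-supplemented RPMI 1640.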
Hits are given with their value; . = inactive; ? = inconclusive; / = no result shown; + = active, no number; [ ] = another dose, or the depositor's remark. Unless noted, the call rests on the fitted dose curve; in most records, active means well fitted curve in the direction sought with a large enough effect; inconclusive means small, poorly fitted or top-dose-only effect, or another doubt; inactive means no such curve, though single readings can be large; an effect the other way counts as inactive or inconclusive.

SMILES	NS1 function inh	FBPA Giardia inh	Pf growth 96h	Shiga toxin inh	CHX counter	Pf growth 48h
FC(F)(F)c1ccc(C2NCCc3sccc32)cc1 (stereo unspecified)	.	.	.	.	45	.
COc1ccc2c(Cl)c(C(N)=O)sc2c1	.	.	/	.	20	.
O=C(NCc1ccccn1)c1nn(-c2ccccc2)c(=O)c2ccccc12	/	.	.	.	.	.
CCC(=O)N1CCCc2cc(S(=O)(=O)N3CCN(c4ccccc4F)CC3)ccc21	.	.	.	.	.	/
CC1=C(C(=O)OCCNC(=O)c2ccccc2O)C(c2ccccc2[N+](=O)[O-])C(C(=O)OCC2CCCO2)=C(C)N1 (stereo unspecified)	.	.	5.2µM	.	.	?
CCOC(=O)c1cc(C#N)c(SC)nc1C	.	.	?	.	.	.
CCOc1ccc(/C=C2/Sc3ccc(C(=O)NCC4CCCO4)cc3N(C)C2=O)cc1OC (stereo unspecified)	.	.	13µM	.	.	8.3µM
O=C(NCCC1=CCCCC1)c1ccc(F)cc1	.	.	.	+	39	.
C[C@H](CCC(=O)O)[C@H]1CC[C@H]2[C@H]3C(C[C@H](O)[C@]12C)[C@@]1(C)CC[C@@H](O)C[C@H]1C[C@H]3O (stereo partly specified)	/	.	/	/	/	/
CCC(Oc1ccccc1)C(=O)Nc1ccccn1 (stereo unspecified)	.	.	.[5.75 µM]	.	26.5	.
Cc1ccccc1C(=O)NC1CCN(CC(=O)Nc2ccccc2Cl)CC1	.	.	0.93µM	.	.	.
C[C@@]1([C@@H](NC(=O)c2cccs2)c2ccc(-c3ccccc3)cc2)C[C@H]1C1CCCCC1	.	.	2.6µM	.	.	1.9µM
O=C(Nc1ccc(-c2nc3ccccc3o2)cc1)c1ccc(N2CCOCC2)c([N+](=O)[O-])c1	.	.	?	.	8.5	.
S=C(NCC(c1ccco1)N1CCCC1)Nc1ccccc1 (stereo unspecified)	/	.	?	.	.	?
Cc1ccc(-n2ncc3c2ncn2c(C)nnc32)cc1C	.	.	?	63	30	.
COC(=O)c1ccc(NC(=O)N(c2ccccc2)c2ccccc2)cc1	.	.	.	.	.	.
Clc1cccc(Nc2nc(-c3ccncc3)cs2)c1	.	.	.	.	.	.
O=C(COc1ccccc1O)Nc1ccccc1Cl	.	.	.	93	71	.
CCOC(=O)c1cc(-c2ccccc2)sc1NC(=O)C(C)C	.	.	?	.	.	?
CC1CCN(CCC(=O)Nc2ccc3c(c2)OCCO3)CC1	/	?	.	.	.	.
O=C(NCc1ccc2c(c1)OCO2)c1ccc(-n2cnnn2)cc1	.	.	1.7µM	.	.	.
CC(C)NC(=O)COc1coc(CN2CCN(C(=O)c3ccco3)CC2)cc1=O	/	/	.	/	/	.
O=C(c1ccc(F)c(S(=O)(=O)N2CCOCC2)c1)N1CCN(c2ccc(F)cc2)CC1	/	/	6.6µM	/	/	?
COc1ccc(C(=O)NC(=S)NC2CCSC2=O)cc1 (stereo unspecified)	.	.	.	27.0	.	.
COc1cc(OC)cc(-c2c(C#Cc3ccsc3)c3cc(-c4ccc5cc[nH]c5c4)ccc3n2C)c1	/	/	1.85µM	/	/	?
SMILES	NS1 function inh	FBPA Giardia inh	Pf growth 96h	Shiga toxin inh	CHX counter	Pf growth 48h
COc1ccccc1NC(=O)N(Cc1ccco1)Cc1cc2ccc(C)c(C)c2[nH]c1=O	.	.	.	.	.	?
CC1(C)N=C(N)N=C(N)N1c1ccc(F)cc1F	.	.	9.28µM	.	.	?
Cn1cccc1C(=O)OCc1ccc(F)cc1	.	.	.	.	18.8	.
COc1ccc(/C=N/Nc2nc(Nc3ccccc3)nc(N3CCCC3)n2)cc1[N+](=O)[O-]	/	.	.	.	.	2.1µM
COc1ccc2[nH]cc(C(=O)CNc3nc(C)cs3)c2c1	.	.	.	141	36	1.7µM
O=C(Nc1cccc(S(=O)(=O)N2CCCCC2)c1)Nc1ccc(Cl)cc1Cl	.	.	?	.	.	.
CCn1c(SCC(=O)Nc2nc(C)cs2)nnc1-c1ccoc1C	.	.	.	.	.	/
Cc1ccc(Nc2cc(=O)[nH]c(=O)[nH]2)cc1C	/	.	.	.	.	?
COc1ccc(C(=O)NNC(=O)Cc2nc3nc(C)cc(C)n3n2)cc1	?	/	.	.	.	.
CCN1c2ccccc2-c2nc3ccccc3n2C1c1ccncc1 (stereo unspecified)	.	.	10µM	.	.	5.2µM
Cc1ccc(Nc2nc(-c3ccncc3)cs2)cc1	.	.	.	119.4	47.4	.
O=C1NC(CCc2ccccc2)C(=O)N1Cc1ccc(Br)cc1 (stereo unspecified)	/	.	.	.	.	?
CCC(=O)NNc1nc2c(C)cc(C)cc2s1	/	.	.	.	.	.
COc1ccc(CN(CC2CCC(C(=O)O)CC2)C(=S)Nc2cc(Cl)ccc2OC)cc1 (stereo unspecified)	/	?	.	.	.	.
COc1cccc(CC2(CO)CCN(CC3=CC[C@H]4C[C@@H]3C4(C)C)CC2)c1	.	.	.	.	.	.
COc1ccc(CC(=O)Oc2ccc(C(C)C)cc2)cc1S(=O)(=O)N1CCOCC1	/	/	.	/	/	.
COc1cc(OC)cc(C2=NC3(CCC(C)CC3)NC2=S)c1 (stereo unspecified)	/	.	.	.	.	10µM
CCOc1ccc(C(NC(=O)CC)c2c(O)ccc3ccccc23)cc1 (stereo unspecified)	.	.	?	.	.	13µM
COc1cc(NC(=S)N2CCc3ccccc3C2)cc(OC)c1	/	.	?	.	.	.[5.75 µM]
O=C(CCN1C(=O)c2ccccc2S1(=O)=O)Nc1ccc(F)c(F)c1F	/	/	.	/	/	?
N#Cc1ccsc1NC(=O)COc1ccc(-c2nnco2)cc1	.	.	?	99.4	35.4	.
Nc1nc(-c2ccc(Cl)cc2)nnc1-c1ccc(Br)cc1	.	.	.	96.5	51.9	.
Cc1c(/C=C/C(=O)c2ccc(C(C)C)cc2)cnn1C	.	.	.	133	40	.
CCc1nc2ccc(C(=O)Nc3cccc(C(C)=O)c3)cc2nc1CC	.	.	?	.	.	.
CC(C)(C)c1ccc(NC(=O)c2ccc(=O)[nH]n2)cc1	.	.	.	111	54	.
COC(=O)C1=C(C#N)NC(C)=C(C(=O)OC(C)C)C1c1cccc([N+](=O)[O-])c1 (stereo unspecified)	/	/	1.2µM	/	/	7.6µM
COc1ccc(/C=C/c2nnc(NC(=O)COc3ccc(C)cc3)s2)cc1	.	.	.	.	14	.
O=C(Nc1cccs1)Nc1ccc(Br)cc1F	.	.	12µM	194	67	?
